Consider 99 molecules from PubChem BioAssay AID2599 (Sanford-Burnham Center for Chemical Genomics, 2010).

The whole screen tested about 330,000 compounds, of which about 5,800 (1.8%) were called active.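 Rule for the calls: active = inhibition above about 50% at the single tested dose (limit read from the data); inactive = the rest.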 What follows is part of a selection rich in actives, with near analogues and random picks from the rest.

Chain of Sentrin-specific protease 6 (Homo sapiens) (Q9GZR1 628-1112 limits assumed): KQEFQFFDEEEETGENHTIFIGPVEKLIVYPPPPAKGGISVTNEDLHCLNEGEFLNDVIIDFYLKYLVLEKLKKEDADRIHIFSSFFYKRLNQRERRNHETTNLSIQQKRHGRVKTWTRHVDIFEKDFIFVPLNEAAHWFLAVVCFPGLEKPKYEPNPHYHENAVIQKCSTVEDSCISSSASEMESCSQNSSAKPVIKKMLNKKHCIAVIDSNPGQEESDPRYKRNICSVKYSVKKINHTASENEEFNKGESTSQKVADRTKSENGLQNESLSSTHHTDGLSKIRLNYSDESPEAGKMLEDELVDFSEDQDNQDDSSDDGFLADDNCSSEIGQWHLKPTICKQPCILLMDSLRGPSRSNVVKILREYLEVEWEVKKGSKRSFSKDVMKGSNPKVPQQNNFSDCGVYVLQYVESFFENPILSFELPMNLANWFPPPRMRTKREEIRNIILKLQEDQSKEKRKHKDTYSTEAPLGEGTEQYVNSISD

The assay has as its target Sentrin-specific protease 6 (Homo sapiens) (UniProt Q9GZR1). Kind of assay: inhibition of human SENP6 catalytic domain – biochemical, luminescence, uHTS, primary screen (AID 2599).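 Note: plate controls were DMSO wells with enzyme for no effect and DMSO wells lacking enzyme for full effect.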 Conditions: Recombinant SENP6 catalytic domain, aminoluciferin luminescence; at 10 µM; active compounds read high.
In general, inhibition refers to the relative decrease from the control value, in per cent. On to `CCn1c(=O)n(CC)c2cc(N3CCCC3)c(NC(=O)c3ccccc3Br)cc21`, for which the inhibition is 7.04% (inactive).

With `Cc1cc(NC(=O)COc2ccccc2C#N)no1`, the inhibition was 4.16% (inactive).

Regarding `Cc1ccc(C)c(Cn2cnc3c(oc4ccccc43)c2=O)c1`, the inhibition was 9.24% (inactive).

For the molecule `Cn1cc(CN2CCCC(CO)C2)c(-c2ccc(Oc3ccccc3)cc2)n1` (centres undefined), the inhibition is -24.4% (inactive).

In the case of `Cc1ccc(S(=O)(=O)N(c2cccc(C)c2)C2CCS(=O)(=O)C2)cc1` (centres undefined), the inhibition is 7.06% (inactive).

For the molecule `O=C(NCCS(=O)(=O)NCc1ccc(Cl)cc1)c1ccccc1`, the inhibition is -0.893% (inactive).

Take `Cc1cccc(C(=O)OCC(=O)Nc2ccc(F)cc2)c1`: the inhibition is -14% (inactive).

Consider `CN(C)c1cc(-c2ccc(F)cc2)oc(=O)c1Cl`, for which the inhibition was -8.53% (inactive).

In the case of `Cc1ccc(N(C(=O)Cc2cccs2)C2C=CS(=O)(=O)C2)cc1Cl` (centres undefined), the inhibition was -12.7% (inactive).

Consider `O=C(/C=C/c1cnc2ccccc2n1)NC1CCCCCC1`, for which the inhibition was -2.57% (inactive).

As for `COc1ccc(C(C)=O)cc1COC(=O)Cn1cnc2ccccc2c1=O`, the inhibition was -0.874% (inactive).

Take `CC(C)CN(Cc1c(O)ccc2c(=O)c(-c3ccccc3)coc12)CC(C)C`: the inhibition is -12.1% (inactive).

Regarding `CNc1nc(Nc2ccc(C)c(Cl)c2)nc(N)c1[N+](=O)[O-]`, the inhibition was 99.7% (active).

In the case of `COc1ccc(C(=O)O/N=C(\N)c2ccccn2)cc1[N+](=O)[O-]`, the inhibition is 13% (inactive).

For the molecule `CN1C/C(=C/c2cccs2)C(=O)/C(=C\c2cccs2)C1`, the inhibition is 8.32% (inactive).

`CC1CN(C(=S)Nc2cccc(F)c2)CC(C)O1` (centres undefined): the inhibition was 15.9% (inactive).

`CC(=O)Oc1ccc(-c2nc3c(C)cccc3c(=O)o2)cc1`: the inhibition was 13.4% (inactive).

As for `COCCNC(=O)CCCN1C(=O)c2ccccc2Sc2ncccc21`, the inhibition is -28.9% (inactive).

As for `O=C(NNc1cc(Cl)cc(Cl)c1)c1c(F)cccc1Cl`, the inhibition is -9.66% (inactive).

Consider `Cc1ccnc(NC(=O)c2ccoc2C)c1`, for which the inhibition was 88.3% (active).

Take `CCOC(=O)C(C)n1cnc2sc(C)c(C)c2c1=O` (centres undefined): the inhibition is -17.3% (inactive).

On to `Cc1ccc(/C=C(\C#N)C(=O)Nc2cccc3ncccc23)o1`, for which the inhibition is -57.2% (inactive).

For `O=[N+]([O-])c1ccc2nc(-c3ccccn3)[nH]c2c1`, the inhibition is 55.5% (active).

`Cc1ccc(NC(=O)CS(=O)CC(=O)N(c2ccccc2)C(C)C(=O)NC2CCCC2)cc1` (centres undefined): the inhibition is -5.91% (inactive).

Turning to `CC(C)C(=O)Nc1nnc(Sc2ccc(N(C)C)cc2)s1`, the inhibition was -0.866% (inactive).

In the case of `C=CCOc1ccc(/C=N/NC(=O)C(C)Sc2ccccn2)cc1OCC` (centres undefined), the inhibition is -0.571% (inactive).

In the case of `COc1ccc(Cl)cc1NS(=O)(=O)c1cccc(C(=O)NCC2CCCO2)c1` (centres undefined), the inhibition was -6.29% (inactive).

In the case of `Nc1ccc(S(=O)(=O)Nc2nccc(/C=C/c3ccc(Br)s3)n2)cc1`, the inhibition was 4.55% (inactive).

For the molecule `O=C(N/N=C\c1cccnc1)c1cc(-c2ccccc2)nc2c(Cl)cccc12`, the inhibition is -10.9% (inactive).

Consider `COc1ccccc1NC(=O)c1cc(Cl)nc2ccccc12`, for which the inhibition was -4.88% (inactive).

Regarding `Cc1sc(NC(=O)c2ccc3ncsc3c2)c(C(N)=O)c1C`, the inhibition is 71.4% (active).

Turning to `Cc1cc(C)c(C#N)c(SCC(=O)N(CC(C)C)C2CCS(=O)(=O)C2)n1` (centres undefined), the inhibition is -11.7% (inactive).

As to `O=c1ccc(S(=O)(=O)N2CCCC2)cn1Cc1nc(-c2ccccc2)no1`, the inhibition was -10.4% (inactive).

Regarding `Cc1ccnc(-n2sc3ccccc3c2=O)n1`, the inhibition was 2.11% (inactive).

For `COc1ccc(N2CCN(C(=O)/C(C#N)=C/c3ccccc3)CC2)cc1`, the inhibition is 1.08% (inactive).

As for `COC(=O)c1scc(S(=O)(=O)C(C)(C)C)c1-n1cccc1`, the inhibition was -3.91% (inactive).

As for `CC(=O)C(CC(=O)N1CCCC1)C(=O)Nc1ccc(Cl)cc1` (centres undefined), the inhibition was -4.11% (inactive).

Consider `CCCCOc1ccc(-c2nnc(-c3ccco3)o2)cc1`, for which the inhibition was 67.2% (active).

As to `O=C(Nc1ccncc1)c1ccccc1[N+](=O)[O-]`, the inhibition is -15.3% (inactive).

Take `Cc1ccc(/C=N/NC(=S)NC2CCCCC2)o1`: the inhibition is -24.3% (inactive).

For the molecule `CC(C)C(NC(=O)c1cccc(S(=O)(=O)N2CCOCC2)c1)C(=O)NCCc1ccccn1` (centres undefined), the inhibition was 0.86% (inactive).

`CN(c1ccc2nc3ccccc3c(=O)n2n1)C1CCCCC1`: the inhibition is 93.7% (active).

As to `C/C(=N\NC(=O)CNC(=O)C(c1ccccc1)c1ccccc1)c1ccc(C)cc1`, the inhibition was 7.95% (inactive).

Regarding `COc1cccc(NC(=O)c2cc(S(=O)(=O)N3CCc4ccccc43)cn2C)c1`, the inhibition is 3.36% (inactive).

Turning to `Cc1ccc(CN2CC(C(=O)NNC(=O)Cn3ccc(C(F)(F)F)n3)CC2=O)cc1` (centres undefined), the inhibition is -0.795% (inactive).

Consider `O=C(NC(Nc1nc2ccc([N+](=O)[O-])cc2s1)(C(F)(F)F)C(F)(F)F)c1ccccc1`, for which the inhibition was -1.71% (inactive).

For `O=C(CSC(=S)N1CCOCC1)c1ccccc1`, the inhibition is 60.8% (active).

Turning to `CC(=O)Nc1ccc(OCCC[n+]2cccc(C(=O)[O-])c2)cc1`, the inhibition was -17.4% (inactive).

Regarding `N/C(=N\OC(=O)CCC1CCCCC1)c1ccccn1`, the inhibition was 87.4% (active).

In the case of `O=C(Nc1ccc2c(c1)CCC2)c1cccc(S(=O)(=O)Nc2ccccc2Cl)c1`, the inhibition is 58.9% (active).

On to `CN(C)c1ccc(NC(=O)CN2C3CCCC2CC(NC(=O)c2ccccc2)C3)cc1` (centres undefined), for which the inhibition was -8.69% (inactive).

Turning to `COc1cc2c3c(c1)/C(=C1/SC(=S)NC1=O)C(=O)N3C(C)(C)C=C2C`, the inhibition is 24.2% (inactive).

Take `COc1ccccc1C(=O)Nc1ccc(NC(=O)c2ccco2)c(C)c1`: the inhibition is 66.3% (active).

Consider `CCOC(=O)c1sc(NC(=O)C2CSC3(C)CCC(=O)N23)nc1C` (centres undefined), for which the inhibition is -17.8% (inactive).

Consider `COc1cccc(C(=O)NNC(=O)c2cccc(F)c2)c1`, for which the inhibition is 0.598% (inactive).

As to `CN(CC(=O)Nc1ccc(Cl)cc1)C(=O)CNC(=O)c1ccc2ccccc2c1`, the inhibition is 64.9% (active).

For `COc1ccc(OCC(=O)NN2Cc3ccccc3C2=N)cc1`, the inhibition is -3.36% (inactive).

As to `CCn1nccc1C(=O)Nc1ccc(S(=O)(=O)NC23CC4CC(CC(C4)C2)C3)cc1`, the inhibition was 1.42% (inactive).

With `CC(C)CCNC(=O)c1ccc2c(Cl)c3c(nc2c1)CCC3`, the inhibition was 76.2% (active).

As for `O=C(Nc1ncc([N+](=O)[O-])s1)C1COc2ccccc2O1` (centres undefined), the inhibition was 97.8% (active).

With `c1ccc(-c2cc(-c3ccccc3)[nH]n2)cc1`, the inhibition was 59.9% (active).

For the molecule `Cc1cc(C(=O)N/N=C\C(Br)=C\c2ccccc2)c(C)o1`, the inhibition is 54.2% (active).

On to `O=C(Nc1ccccc1)c1ccc2c(c1)OCCCO2`, for which the inhibition was 86.7% (active).

Regarding `Cc1c(Cl)c([N+](=O)[O-])nn1CC(=O)NCCCN1CCOCC1`, the inhibition was -13.8% (inactive).

For the molecule `Cc1ccc(C(=O)N/C(=C/c2cccnc2)C(=O)O)cc1`, the inhibition is -4.97% (inactive).

Consider `Cc1cccc(Nc2ccccc2C(=O)NCc2ccco2)c1C`, for which the inhibition was 2.61% (inactive).

Turning to `COc1ccc(OC)c(C(c2nnnn2C(C)(C)C)N2CCc3ccccc3C2)c1` (centres undefined), the inhibition was -3.29% (inactive).

`CSc1ccc(/C=N/NC(=O)c2cccc(Cl)c2)cc1`: the inhibition is 94.4% (active).

Regarding `CCOc1ccc(N/C=C/C(=O)c2cc(OC)c(OC)c(OC)c2)cc1`, the inhibition is -7.87% (inactive).

With `O=C(Cc1ccc(S(=O)(=O)N2CCOCC2)s1)NCCC(c1ccccc1)c1ccccc1`, the inhibition is -9.6% (inactive).

`O=C(OC1CCOC1=O)c1ccc(-c2nc3ccccc3s2)s1` (centres undefined): the inhibition is 97.8% (active).

As to `Cc1ccc2nc(/C(C#N)=C\c3ccc(OC(=O)c4cccs4)cc3)[nH]c2c1`, the inhibition was -7.94% (inactive).

In the case of `O=C(NCCc1ccc(Cl)cc1)C1CCCN1C(=O)NCc1ccccc1` (centres undefined), the inhibition is 19.7% (inactive).

In the case of `Cc1cccc(C(=O)Nc2ccc(C(=O)N/N=C/c3cccc(C)n3)cc2)c1`, the inhibition was -5% (inactive).

Regarding `CSc1ccccc1NC(=O)c1cc(Cl)sc1Cl`, the inhibition is -4.94% (inactive).

As for `Cc1ccc(F)c(NC(=O)CCc2ccccc2)c1`, the inhibition is 51.3% (active).

For `Cc1ccc(C23CC4CC(CC(C(=O)NCC(=O)O)(C4)C2)C3)cc1`, the inhibition was -30.4% (inactive).

`O=C(NCc1ccco1)C(c1ccncc1)N(C(=O)Cn1nnc2ccccc21)c1ccccc1` (centres undefined): the inhibition is -7.82% (inactive).

Consider `COc1ccc(C/C(C)=N/NC(=O)c2cc(C)oc2C)cc1`, for which the inhibition is -24.2% (inactive).

On to `Cc1cc(C(=O)NNC(=O)c2ccccc2O)c(C)o1`, for which the inhibition was 0.955% (inactive).

On to `O=C(CCNC(=O)c1ccccc1)Nc1nc2ccccc2s1`, for which the inhibition is -6.27% (inactive).

In the case of `COc1ccc(C2=NOC(COC(=O)c3ccc4ccccc4n3)C2)cc1` (centres undefined), the inhibition is -7.77% (inactive).

On to `CS(=O)(=O)c1ccc2nc(NC(=O)c3ccc(Cl)nc3)sc2c1`, for which the inhibition was 0.381% (inactive).

In the case of `CCc1nn(CCCN2CCN(c3cccc(Cl)c3)CC2)c(=O)n1CCOc1ccccc1`, the inhibition was -12% (inactive).

Regarding `COc1ccc2c(C)cc(SCC(=O)NCC3CCCO3)nc2c1` (centres undefined), the inhibition was 2.3% (inactive).

Turning to `O=C(CN1CCN(c2cccc(Cl)c2)CC1)Nc1ccc(S(=O)(=O)N2CCOCC2)cc1`, the inhibition is 5.09% (inactive).

Consider `CCN(CC)c1ccc(C(=O)N/N=C/c2ccc(N3CCOCC3)cc2)cc1`, for which the inhibition is -7.9% (inactive).

As to `O=C(O)c1ccccc1-c1ccccc1C(=O)Nc1cccc2ccccc12`, the inhibition is -15.6% (inactive).

Take `COc1ccc(CC(NC(C)=O)C(=O)NC2CCN(C(=O)C3CC3)CC2)cc1OC` (centres undefined): the inhibition is -9.43% (inactive).

Consider `Cc1nonc1NC(=O)c1oc2ccccc2c1C`, for which the inhibition was 2.56% (inactive).

With `COc1ccc(OC)c(C(=O)c2coc3ccc(OC)cc23)c1`, the inhibition is -18.1% (inactive).

As for `C/C(=C\c1ccco1)C1Nc2cccc3cccc(c23)N1`, the inhibition is -84.6% (inactive).

With `C/C(=N\Nc1nc2ccccc2[nH]1)c1cccs1`, the inhibition is 60.7% (active).

Consider `CCc1ccc(CN(C)C(=O)C2CCC(=O)N(Cc3cccc(OC)c3)C2)nc1` (centres undefined), for which the inhibition is -7.64% (inactive).

As to `CCCCNC(=O)c1cn(CC)c2cc(N3CCN(C(=O)c4ccco4)CC3)c(F)cc2c1=O`, the inhibition was 12.7% (inactive).

For the molecule `CC(=C/c1ccccc1)/C=N/NC(=O)c1cc(C)oc1C`, the inhibition is 90.1% (active).

In the case of `CN(CC1CCCN(CCc2cccc(C(F)(F)F)c2)C1)C(=O)c1ccc2nc[nH]c2c1` (centres undefined), the inhibition is -6.57% (inactive).

Regarding `O=C(Nc1nnc(C2CC2)s1)c1cc(Cl)sc1Cl`, the inhibition is 4.15% (inactive).

On to `CCCC1NC(=O)NC(C)=C1C(=O)OCC` (centres undefined), for which the inhibition is -6.49% (inactive).
